# Screening data: PubChem BioAssay, Paczesny and Yang Labs, IUPUI and University of Michigan
# ST2 inh: IL1RL1 inhibition | AlphaLISA ST2-Fc/biotin-IL-33 interaction, 1 h | inhibition, % for hits at 17 µM | hit rate 2.3% among 78,000; in the data active = inhibition above about 30%
# Target sequence (Q01638 whole entry, looked up): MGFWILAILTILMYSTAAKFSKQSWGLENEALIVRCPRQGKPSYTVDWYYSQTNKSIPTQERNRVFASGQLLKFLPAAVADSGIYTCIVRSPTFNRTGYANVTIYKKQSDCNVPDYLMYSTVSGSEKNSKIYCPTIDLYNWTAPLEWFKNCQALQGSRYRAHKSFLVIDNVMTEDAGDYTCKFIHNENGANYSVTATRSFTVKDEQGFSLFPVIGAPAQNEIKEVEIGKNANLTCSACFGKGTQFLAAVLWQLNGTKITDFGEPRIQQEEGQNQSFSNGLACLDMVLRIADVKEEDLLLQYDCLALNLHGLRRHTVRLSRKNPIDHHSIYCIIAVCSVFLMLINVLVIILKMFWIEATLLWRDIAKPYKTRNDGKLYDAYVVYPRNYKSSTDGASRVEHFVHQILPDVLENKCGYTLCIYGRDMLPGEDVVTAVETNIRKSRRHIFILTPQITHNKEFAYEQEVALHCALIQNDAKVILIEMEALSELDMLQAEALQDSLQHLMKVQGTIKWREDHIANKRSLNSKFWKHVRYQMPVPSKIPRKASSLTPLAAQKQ
# Numbers without * were called inactive; i = inactive. The sample as a whole holds a higher share of hits than the screen did.
SMILES,ST2 inh
COc1ccc(OC)c(N=Cc2c(O)c(OC)cc(Br)c2Br)c1,i
NC1=NC(=O)/C(=C\c2ccc(-c3ccc(Cl)c([N+](=O)[O-])c3)o2)S1,40.0%*
COc1ccc(OCC(=O)Nc2ccc(Br)cn2)cc1,i
Cc1cc([N+](=O)[O-])ccc1NC(=O)CC(C)c1ccccc1 (configuration not stated),i
Cc1nc2c(c(N(C)C)n1)CCN(C(=O)c1ccc(N)nc1)C2,i
CCc1ccc2nc(N3CCC(C(=O)NCc4ccc5c(c4)OCO5)CC3)sc2c1,i
COc1ccc(-c2cc3cc(Br)ccc3oc2=O)cc1,i
CC(c1nnc(SCC(=O)O)n1-c1ccccc1)n1ccnc1 (configuration not stated),31.0%*
Cc1cccc2oc(-c3cccc(N=Cc4cc([N+](=O)[O-])cc([N+](=O)[O-])c4O)c3)nc12,i
CCOc1ccc(C2C(C#N)=C(N)Oc3n[nH]c(C)c32)cc1 (configuration not stated),i
COc1cccc(C2CC(c3cccs3)=NN2C(=O)CSC2CCCCC2)c1OC (configuration not stated),44.0%*
CCCCC1(C)OC(=O)C(=Cc2ccc(Br)o2)C(=O)O1 (configuration not stated),73.0%*
Cc1cccc(NC(c2ccccc2)c2ccc3ccc(C)nc3c2O)n1 (configuration not stated),36.0%*
CN1CC2(CCCN(C(=O)c3csc4c3CCCC4)CC2)OC1=O (configuration not stated),i
O=[N+]([O-])c1ccccc1-c1ccc(/C=C/c2ccncc2)o1,49.0%*
CN(Cc1ccccc1)C(=O)CCCn1c(=O)[nH]c2ccsc2c1=O,i
COc1ccc(CC(=O)N2CCN=C2SCc2ccc(Cl)cc2)cc1OC,i
O=C(Oc1ccc2ccccc2c1)c1cc2ccccc2o1,i
CCCCn1c(=N)n(CCOc2ccccc2Cl)c2ccccc21,i
COc1ccccc1N1CCN(C(=O)Nc2ccc([N+](=O)[O-])cc2)CC1,i
COc1ccc(N=Cc2ccc(Br)c([N+](=O)[O-])c2)cc1,38.0%*
CCN1CCCC1CNC(=O)c1cn(CCOC)c(=O)c2c1c1ccccc1n2C (configuration not stated),i
O=C(Nc1nc2ccc(Cl)cc2s1)c1ccccc1[N+](=O)[O-],i
C=CCN1C(=O)CSc2ccc(C(=O)N3CCN(c4ccccn4)CC3)cc21,i
N#C/C(=C/c1ccc(F)cc1)c1nc(-c2ccccc2)cs1,56.0%*
SMILES,ST2 inh
Cc1cccc2nc(Cn3c(=O)n(CC(=O)NCc4ccco4)c(=O)c4sccc43)cc(=O)n12,i
CN(C(=O)CCc1cnn(C)c1)C1CCCN(C2Cc3ccccc3C2)C1 (configuration not stated),i
Cc1ccc2nc(NC(=O)c3cnccn3)sc2c1,i
COc1ccccc1N1C(=N)S/C(=C/c2ccc(Br)c([N+](=O)[O-])c2)C1=O,i
CC1CC2c3cccc(C(=O)O)c3C(=O)N2Cc2ccccc21 (configuration not stated),i
Oc1cccc2ccc(/C=C/c3cc4c(cc3Cl)OCO4)nc12,32.0%*
CCOC(=O)C1CCCN(C(=O)c2cn(C)c(=O)c3cc(OC)c(OC)cc23)C1 (configuration not stated),35.0%*
COc1cc(/C=C2\SC(N3CCCCC3)=NC2=O)cc(OC)c1OC,i
COc1ccc(S(=O)(=O)Nc2ccc(NC(C)=O)cc2)cc1,i
OCCCn1cnc(-c2ccccc2)c1-c1cccn1-c1ccccn1,i
COc1ccc2nc(C)cc(Nc3ccccc3OC)c2c1,i
Cc1nnc(NC(=O)NC(C)c2c(C)nn(C)c2C)s1 (configuration not stated),i
O=C(COc1ccccc1)Nc1ccc(Cl)c(N2CCCS2(=O)=O)c1,i
COc1ccc(CN2CC3CC4CC2C[C@@H](C4)C3)cc1C(=O)O,i
C=CCNC(=O)C1CCN(c2nc3ccc(CC)cc3s2)CC1,i
Cc1noc([C@@H]2C[C@H](NC(=O)c3ccc(F)cc3)CN2C)n1,40.0%*
O=C(CNS(=O)(=O)c1ccc(Br)s1)N1CCN(Cc2ccccc2)CC1,i
COc1cccc(C2C(C(=O)OC3CCCCC3)=C(C)Nc3nnnn32)c1OC (configuration not stated),i
CCc1nc(SCC(=O)c2ccc(O)cc2O)n[nH]1,i
Cc1[nH]c2ccccc2c1SCCNC(=O)c1ccc(Cl)cc1,i
COc1ccc(-c2cc(C(F)(F)F)nc(N3CCCCC3)n2)cc1,i
Cc1nn(Cc2c(Cl)cccc2Cl)c(C)c1NC(=O)c1cc(-c2ccco2)on1,i
Cc1nc(C)c(CC(=O)N2CCC(O)(c3ccccc3C)C2)c(=O)[nH]1 (configuration not stated),i
CN(CCc1ccccn1)C(=O)Cc1c(C(=O)O)[nH]c2ccccc12,i
Cc1ccc(C)c(S(=O)(=O)N=C2C=C(Nc3ccccc3)C(=O)c3ccccc32)c1,88.0%*
SMILES,ST2 inh
O=C(Nc1ccc(=O)n2c1[C@@H]1C[C@@H](CN(C(=O)Nc3ccc(F)cc3)C1)C2)c1ccccc1,i
CC(=O)Nc1ccc(Nc2nc(C)cc(Nc3ccccc3)n2)cc1,i
COc1ccc(-c2nn(-c3ccccc3)cc2CN2CCC(OC)CC2)c(F)c1,i
O=C(CCS(=O)(=O)c1cccc2cccnc12)Nc1ccc(F)cc1,i
Cc1ccc(N2C(=O)C3C4C=CC(O4)C3C2=O)cc1[N+](=O)[O-] (configuration not stated),i
Cc1ncsc1CCN(C)Cc1cccc(-n2cccn2)c1,i
COc1ccc(C(=O)N2CC[C@@H](CC(=O)O)[C@@H](CCN3CCN(c4cccc(C(F)(F)F)c4)CC3)C2)cc1,i
CCN(Cc1ccccc1)C(=O)CNS(=O)(=O)c1ccc(Br)s1,i
O=C(Oc1c(Cc2ccccc2)c(=O)oc2ccccc12)c1ccco1,i
CCc1cccc(NS(=O)(=O)c2ccc(NC(C)=O)cc2)c1,i
O=C(c1ccccc1Oc1ccccc1)N1CCOC2(CNCCOC2)C1 (configuration not stated),i
CCOc1ccc(C2=C(CN3CCOCC3)C(c3ccccc3)c3ccccc3O2)cc1 (configuration not stated),31.0%*
O=C1NC(=O)/C(=C/c2ccc(-c3cc([N+](=O)[O-])ccc3Cl)o2)S1,i
COc1ccccc1CNc1ccc2c(c1)ncn2C(C)(C)C,i
Cc1cc(Sc2nnc(-c3ccccc3)n2C)c2ccccc2n1,i
Brc1cccc(CSc2nc3ccccc3[nH]2)c1,i
COc1ccc(/C=C2\SC(=O)N(c3cccc(C)c3)C2=O)cc1,i
Cc1cc(C)c([N+](=O)[O-])cc1-c1ccc(C=C2C(=O)NC(=O)NC2=O)o1,36.0%*
CC(C(=O)N(C)Cc1cn[nH]c1-c1ccc(F)cc1)N1CCCC1=O (configuration not stated),i
COc1ccc(N=Cc2ccc(Oc3ccc([N+](=O)[O-])cc3[N+](=O)[O-])c(OC)c2)cc1,34.0%*
c1ccc(CCN2CCCC3(CCN(Cc4ccc5nsnc5c4)C3)C2)cc1 (configuration not stated),i
O=C(O)c1ccccc1N1C(=O)C2C3CC(C(Br)C3Br)C2C1=O (configuration not stated),i
CCc1ccc(C(=O)CC2(O)C(=O)Nc3ccccc32)cc1 (configuration not stated),i
